Assay results taken from PubChem BioAssay.
Entries with a potency or affinity are not part of this list. Active and inactive are the calls of the source. The limit is not given here; nearly all actives have IC50 up to about 0.98 µM.

Target: Calcium-dependent protein kinase 1 (Plasmodium falciparum (isolate 3D7)) (UniProt P62344)
Experiment: PfCDPK1 kinase inhibitors, biochemical, TCAMS library (AID 1159585);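 also: inhibitors leave more ATP so luminescence rises with inhibition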
Settings: recombinant PfCDPK1, Kinase-Glo ATP depletion luminescence

Sequence of Calcium-dependent protein kinase 1 (Plasmodium falciparum (isolate 3D7)) (P62344 whole entry, looked up): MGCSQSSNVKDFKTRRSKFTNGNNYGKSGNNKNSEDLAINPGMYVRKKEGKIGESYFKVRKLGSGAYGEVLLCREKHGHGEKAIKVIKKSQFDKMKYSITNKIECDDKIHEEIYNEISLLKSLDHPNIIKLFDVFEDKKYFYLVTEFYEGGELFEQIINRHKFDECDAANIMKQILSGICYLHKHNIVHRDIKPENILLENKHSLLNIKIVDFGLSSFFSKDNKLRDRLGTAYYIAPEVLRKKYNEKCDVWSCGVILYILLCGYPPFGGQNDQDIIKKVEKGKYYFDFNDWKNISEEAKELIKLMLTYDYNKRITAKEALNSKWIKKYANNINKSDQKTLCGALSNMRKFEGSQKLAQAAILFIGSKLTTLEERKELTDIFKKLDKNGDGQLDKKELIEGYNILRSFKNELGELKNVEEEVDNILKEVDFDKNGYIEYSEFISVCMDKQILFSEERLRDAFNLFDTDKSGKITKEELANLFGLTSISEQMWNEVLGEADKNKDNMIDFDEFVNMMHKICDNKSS

outcome, inactive:
CCN1CCC(N(Cc2ccc(-c3ccc(C(F)(F)F)cc3)cc2)C(=O)Cn2c(CCc3cccc(F)c3F)cc(=O)c3c2CCC3)CC1
Cc1cc(=O)c2cc(Oc3cccc(OC(F)(F)F)c3)ccc2[nH]1
COc1ccc(CCn2c(=N)c(C(=O)NC3CCCC3)cc3c(=O)n4ccccc4nc32)cc1
COc1cc(CCON2C(N)=NC(N)=NC2(C)C)cc(OC)c1OC
CSC1=NC(=Nc2ccccc2C)C2(CCC(C(C)(C)C)CC2)N1c1ccccc1Cl (stereo not given)
COc1ccc(-c2cnc3ccc(NCc4ccc(F)cc4)nn23)cc1OC
CNC(=O)c1cnc(Nc2ccc(N3CCN(C)CC3)c(C)c2)nc1NC
CCNc1cc(C)nc(Nc2ccccc2)n1
Oc1cc(Nc2ccnc3ccc(I)cc23)c(F)cc1Cl
c1ccc(-c2cccnn2)cc1
CC(C)C[C@H](Nc1ccnc(NCC2CCCCC2)n1)C(=O)NCCc1ccccc1
COc1ccc(CNc2ncc(-c3ccsc3)c(-c3nccs3)n2)cc1OC
O=C(CCc1cnc[nH]1)Nc1cccc(-c2ccc(-c3nc4ccccc4[nH]3)s2)c1
CCc1cc2c(=O)c(-c3nc(C)cs3)c([C@H](N)Cc3ccc(O)cc3)oc2cc1O
O=C(Nc1ccccc1)N(Cc1ccccc1-c1cccc(CNCCc2ccccc2)c1)C1CCN(Cc2ccccc2)CC1
Cc1cccc2c(N=NC(=S)N(C)C)c(O)[nH]c12
COc1cc(OC)cc(-c2nc3c(C#N)c(OCCN(C)C)ccc3[nH]2)c1
c1cc(-c2ccc(CNC3CC3)cc2)cc(-c2nc3ccccc3[nH]2)c1
O=C(Nc1ccccc1)OCCOc1ccc(CC2SC(=O)NC2=O)cc1 (stereo not given)
O=C(C=CC(=O)N1CCCCC1)NCc1ccccc1
CCNc1cc(C(=O)N[C@@H](Cc2ccccc2)[C@H](O)CNCCc2ccccc2)cc(N2CCCCS2(=O)=O)c1
O=C(Nc1ccc(-c2cccc(-c3nc4ccc(C(F)(F)F)cc4[nH]3)c2)cc1)c1csnn1
O=C(C=Cc1ccc(Cl)c(Cl)c1)NCCCCCN1CCCC(CCCNC(=O)[C@@H]2C[C@H]2c2ccccc2)C1 (stereo not given in full)
CNCCNCc1cccc(-c2ccc(-c3nc4ccccc4[nH]3)s2)c1
Fc1cc(Cl)ccc1Nc1ccnc2cc(I)ccc12
CCOc1cc(C(=O)NC2CC(C)(C)NC(C)(C)C2)ccc1-c1nc2ccc(Cl)cc2[nH]1
CC(=O)Nc1ccc(C(=O)Nc2cccc(-c3cccc(-c4nc5ccc(C(F)(F)F)cc5[nH]4)c3)c2)cn1
CCNc1cc(C(=O)N[C@@H](Cc2ccccc2)[C@H](O)CNC2CCCCC2)cc(N2CCCCS2(=O)=O)c1
Cc1nc(Nc2ccncc2)cc(-c2ccncc2)n1
Cc1cccc2[nH]c(-c3cccc(-c4ccc(NC(=O)Cc5ccccn5)cc4)c3)nc12
Cc1ncc([N+](=O)[O-])n1CCOC(=O)NC(Nc1ccc(Br)cc1)C(Cl)(Cl)Cl (stereo not given)
CC(C)(C)C1CC(=O)C[C@@H]2C(=O)N(c3ccc(Br)cc3)C(=O)[C@H]12 (stereo not given in full)
CC(C)CNCc1ccc(-c2cccc(CNC3CCN(Cc4ccccc4)CC3)c2)cc1
COC(=O)CCCCOc1c(OC)cc(Cc2cnc(N)nc2N)cc1OC
Cc1nc(-c2ccc(-c3ccc(NC(=O)c4coc5ccc(N6C[C@@H](C)N(C)[C@@H](C)C6)cc45)cc3)c(C)c2)no1
COC(=O)Cc1ccc(N)c2ccccc12
Oc1ccc(CCCNc2nc(NCc3cccc4ccccc34)nc(NC3CCNCC3)n2)cc1
CCCCC(NCC)c1ccc(OCCOc2ccc(C(CCCC)NCC)cc2)cc1 (stereo not given)
CN1CCC(NCc2ccc(-c3ccc(C(F)(F)F)cc3)cc2)CC1
CC(=O)Nc1ccc(CN2CCC(NC(=O)c3ccc(-c4cccc(C(F)(F)F)c4)s3)CC2)cc1
